Test system: VDR:RXRa (NR concentration 270 nM, RXRa partner concentration 90 nM)
Assay: PBM binding z-score (relative to random genomic background probes); higher = stronger binding; sequences stand for … in GC…GCGATTGACAGCGTAGAATGAAGG
Description: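 Protein-binding microarray (Agilent 4x180K custom design, double-stranded 60-nt probes: 5' GC cap, 34-nt variable region, 24-nt constant primer region; full probe sequence given). Purified or IVT nuclear receptor:RXRα heterodimers (3:1 NR:RXRα, mostly 270:90 nM) or homodimers were incubated for 1 h in PBS with 2% milk and no ligand, then detected with Alexa488 antibodies. Fluorescence from o1-orientation probes (~5 replicates averaged) was converted to z-scores against 500 random hg19 background probes. Variable regions are seed direct-repeat (DR0–DR5) sites, all their single-nucleotide variants and half-site ablations.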

Sequence	PBM binding z-score
ATCTCTACGTAAGACTCAGTTCAGTGAAGAACGC	0.645
AGAAAGAGGTTATACGTAGATCAGGGAAGAAAGT	1.4
TTACCAAGGTGTAGGTCGTTGATCCCTCTGTAGA	0.256
CGTCCAAGGTCAAAGGTCGGTGAAGAGATGACGG	5.32
CCCGAAAGGTCGGTTGAGGTGAGTATACGGATAA	2.57
CGTCCAAGGTTATAGGAGGTCAGTGAAGACAGAT	4.85
CGAACTAGGTGAGAACAGGACAGTGAAGGATGAT	-0.123
TATACAGGGTCAAAGGCTAGAGTACGAATGTCGA	4.8
GTACCATGGTGAATAGGTCGTTGATGAGTAGGCG	-0.0102
ACTAGCAGGCCAGGTTTGGGTCACTCAAACAAAG	0.437
ACTAGCAGGCCAAGTTTGGGTCGCTCAAACAAAG	-0.328
AGAATGAGGCTACCAAAGATCAGGGAAACGCTTG	-0.544
CGAAGTAGGTCAAGGACAGTGAATCTCCGCACGC	1.52
TCTTGTAGATCAAGCCGGTTAAGAAAGCCTGAGT	0.32
CCTCGGAGGGCAACAGGAGGTCAGAGCTGCCAGA	3.12
ACTCACGGGTCAACGAGGTTATAGCACGCGTATA	7.63
ACAGACAGGTGAGTGAAGGTAACTTAGCTGGACG	-0.357
CGTCCAAGATCAATGCTAGGTCAGTGAAAGCATT	0.425
ATACCAAGGTGATCGTGAAGTCGTTGATACTAAC	0.0498
TCGAGTAGGTTATCAATGGGGCATTCAGCTTTCT	0.361

Sequence	PBM binding z-score
TGAATGAGGTGATAAGATCAGGGAACGTTGCAAA	-0.169
ATCTCTAGGTAACGAGTTCAGTGAAAGAGAGGAC	3.5
GATACAGGGTCAGCTAGAGGACAGAGTATGGAAA	3.75
TCTTGTAGCTCAAAGGTTAAGAAAGCCGAAGCCT	0.581
AGAATGAGGTTACCAAACATCAGGGAAACGCTTG	1.04
GCTATTAGTTGAAAGGGCAATCGAATGATTCTCG	0.219
GATACAGGGTCAAGACCAGAGTACGCGTATTGAT	4.33
CCTAGCAGGCCAATCTGGGTTACTCAAGGCTTGA	-0.43
CCTCGGAGGACAGAAGGTCAGAACTGTCCGCTTT	0.995
CGAACTCGGTCATCCAGGACAGTGAATACATTGA	2.61
CGAACTGGGTCATTGACAGGACAGTGAATAGTAA	2.05
TATAGCAGGCCAGAGGGTCACTCAAGAGGTACGG	1.58
CCTACTGGACCATTCAGAGGTCATTGATCATATG	3.95
AGTCAAAGTTCATCTAGGTAACCTAAGATATGCT	5.11
TGAATGAGGTTATGAGATCAGGGAACGTTGCAAA	0.987
AGAACGACGGCACGCTGAGTTGATAGCAGAGTAG	-0.301
TCTCCTAGGTCAGTTGGTCAGCTAACGAGCTGCC	0.839
ATACCAAGGTGAGCGTGAGGTCGTTGATACTAAC	3.32
ACTAGCAGGCCAAGGGTCAGTCAAGATTAGTCCG	1.12
TCTTGTAGATCAAGCAGGCTAAGAAAGCCTGAGT	-0.214
